Data taken from the supplement of paper PMC11732987, “Enantioselective OTUD7B fragment discovery through chemoproteomics screening and high-throughput optimisation” (Communications Chemistry, 2025).

Assays:
Assay in all cases: log2 ratio of Biotin-Ahx-Ub-VS probe labelling (fragment/DMSO); higher = less target engagement (more negative = stronger competition), active = hit call of the paper (q ≤ 0.05, log2 ratio ≤ -1)
Conditions in all cases: compound concentration: 200 uM; treatment time: 3 h
[1] = molecular target: T1, OTUD6B (UniProt Q8N6M0)
T1 sequence (whole entry): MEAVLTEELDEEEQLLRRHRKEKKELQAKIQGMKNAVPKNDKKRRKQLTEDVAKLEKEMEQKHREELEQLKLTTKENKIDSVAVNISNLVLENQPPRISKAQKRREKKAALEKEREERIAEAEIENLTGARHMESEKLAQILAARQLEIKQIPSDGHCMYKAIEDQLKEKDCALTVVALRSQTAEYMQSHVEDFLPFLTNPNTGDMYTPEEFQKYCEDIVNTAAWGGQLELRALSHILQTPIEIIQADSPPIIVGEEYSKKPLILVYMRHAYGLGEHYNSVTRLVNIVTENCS
Summary of the method: (§1)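 HEK293T lysate (495 µg per sample, in Tris/CHAPS/IGEPAL buffer with protease inhibitors) was exposed in triplicate for 3 h to fragment at 200 µM or to vehicle, then to Biotin-Ahx-Ub-VS at 0.5 µM final for 1 h. Labelled DUBs were enriched on NeutrAvidin, digested with LysC and trypsin, and analysed by diaPASEF LC-MS/MS. Spectronaut label-free quantities were normalised to the global median, and values are average log2 ratios of fragment over vehicle from an unpaired t-test. Only proteins with ≥2 unique peptides were used.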

[2] = molecular target: T2, OTUD7B (UniProt Q6GQQ9)
T2 sequence (whole entry): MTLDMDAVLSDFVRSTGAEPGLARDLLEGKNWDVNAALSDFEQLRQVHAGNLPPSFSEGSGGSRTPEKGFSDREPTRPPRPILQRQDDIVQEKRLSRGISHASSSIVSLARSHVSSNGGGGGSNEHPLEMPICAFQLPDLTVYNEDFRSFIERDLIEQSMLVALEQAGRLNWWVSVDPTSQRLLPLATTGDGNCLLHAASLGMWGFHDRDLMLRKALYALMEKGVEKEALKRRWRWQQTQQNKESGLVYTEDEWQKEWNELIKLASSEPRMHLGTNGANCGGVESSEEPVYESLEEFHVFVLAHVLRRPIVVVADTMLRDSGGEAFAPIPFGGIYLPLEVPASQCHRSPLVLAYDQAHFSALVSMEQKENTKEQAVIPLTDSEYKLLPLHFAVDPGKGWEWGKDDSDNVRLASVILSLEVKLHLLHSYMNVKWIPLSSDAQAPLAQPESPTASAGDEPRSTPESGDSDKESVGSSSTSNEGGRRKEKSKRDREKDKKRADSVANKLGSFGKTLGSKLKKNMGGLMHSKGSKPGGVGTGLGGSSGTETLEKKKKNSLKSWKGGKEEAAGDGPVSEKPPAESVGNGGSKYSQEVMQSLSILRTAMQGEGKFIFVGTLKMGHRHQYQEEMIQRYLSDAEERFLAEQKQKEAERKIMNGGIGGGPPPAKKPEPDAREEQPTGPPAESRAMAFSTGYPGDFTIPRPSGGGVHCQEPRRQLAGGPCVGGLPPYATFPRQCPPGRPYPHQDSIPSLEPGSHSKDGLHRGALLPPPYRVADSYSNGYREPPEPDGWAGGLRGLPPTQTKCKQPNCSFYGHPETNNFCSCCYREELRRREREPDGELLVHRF
Summary of the method: as §1

[3] = molecular target: PRPF8 (UniProt Q6P2Q9)
Summary of the method: as §1

[4] = molecular target: T3, PSMD7 (UniProt P51665)
T3 sequence (whole entry): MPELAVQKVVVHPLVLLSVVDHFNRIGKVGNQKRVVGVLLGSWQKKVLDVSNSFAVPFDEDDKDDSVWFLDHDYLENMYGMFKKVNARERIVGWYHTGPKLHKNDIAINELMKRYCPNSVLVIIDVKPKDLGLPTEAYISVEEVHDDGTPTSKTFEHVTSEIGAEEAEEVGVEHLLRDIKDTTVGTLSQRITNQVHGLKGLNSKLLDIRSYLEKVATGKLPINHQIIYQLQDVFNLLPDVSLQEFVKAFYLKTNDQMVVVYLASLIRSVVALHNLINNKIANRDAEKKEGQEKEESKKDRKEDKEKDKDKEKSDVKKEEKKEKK
Summary of the method: as §1

[5] = molecular target: UCHL1 (UniProt P09936)
UCHL1, sequence (P09936 whole entry, looked up): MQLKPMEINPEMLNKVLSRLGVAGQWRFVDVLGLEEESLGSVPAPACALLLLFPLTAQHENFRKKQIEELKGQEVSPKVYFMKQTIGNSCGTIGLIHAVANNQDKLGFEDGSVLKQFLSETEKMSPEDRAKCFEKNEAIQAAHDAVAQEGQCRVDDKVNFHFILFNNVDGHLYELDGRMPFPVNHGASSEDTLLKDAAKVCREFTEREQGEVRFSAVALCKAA
Summary of the method: as §1

[6] = molecular target: T4, UCHL3 (UniProt P15374)
T4 sequence (whole entry): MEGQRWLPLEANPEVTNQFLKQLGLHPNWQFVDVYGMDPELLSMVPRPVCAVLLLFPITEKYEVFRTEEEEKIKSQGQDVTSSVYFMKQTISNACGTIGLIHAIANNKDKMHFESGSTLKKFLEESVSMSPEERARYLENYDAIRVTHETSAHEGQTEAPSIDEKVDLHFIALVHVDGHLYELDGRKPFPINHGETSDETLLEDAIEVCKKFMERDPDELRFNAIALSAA
Summary of the method: as §1

[7] = molecular target: T5, UCHL5 (UniProt Q9Y5K5)
T5 sequence (whole entry): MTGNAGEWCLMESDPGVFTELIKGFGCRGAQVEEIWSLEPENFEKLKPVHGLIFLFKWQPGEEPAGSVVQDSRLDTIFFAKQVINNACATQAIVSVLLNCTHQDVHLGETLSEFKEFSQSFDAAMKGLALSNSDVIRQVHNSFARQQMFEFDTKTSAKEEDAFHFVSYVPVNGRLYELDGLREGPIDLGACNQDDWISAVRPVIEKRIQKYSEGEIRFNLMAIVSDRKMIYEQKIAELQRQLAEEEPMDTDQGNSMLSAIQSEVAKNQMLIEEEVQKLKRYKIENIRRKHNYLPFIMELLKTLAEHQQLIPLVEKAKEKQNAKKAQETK
Summary of the method: as §1

[8] = molecular target: USP10 (UniProt Q14694)
USP10, sequence (Q14694 whole entry): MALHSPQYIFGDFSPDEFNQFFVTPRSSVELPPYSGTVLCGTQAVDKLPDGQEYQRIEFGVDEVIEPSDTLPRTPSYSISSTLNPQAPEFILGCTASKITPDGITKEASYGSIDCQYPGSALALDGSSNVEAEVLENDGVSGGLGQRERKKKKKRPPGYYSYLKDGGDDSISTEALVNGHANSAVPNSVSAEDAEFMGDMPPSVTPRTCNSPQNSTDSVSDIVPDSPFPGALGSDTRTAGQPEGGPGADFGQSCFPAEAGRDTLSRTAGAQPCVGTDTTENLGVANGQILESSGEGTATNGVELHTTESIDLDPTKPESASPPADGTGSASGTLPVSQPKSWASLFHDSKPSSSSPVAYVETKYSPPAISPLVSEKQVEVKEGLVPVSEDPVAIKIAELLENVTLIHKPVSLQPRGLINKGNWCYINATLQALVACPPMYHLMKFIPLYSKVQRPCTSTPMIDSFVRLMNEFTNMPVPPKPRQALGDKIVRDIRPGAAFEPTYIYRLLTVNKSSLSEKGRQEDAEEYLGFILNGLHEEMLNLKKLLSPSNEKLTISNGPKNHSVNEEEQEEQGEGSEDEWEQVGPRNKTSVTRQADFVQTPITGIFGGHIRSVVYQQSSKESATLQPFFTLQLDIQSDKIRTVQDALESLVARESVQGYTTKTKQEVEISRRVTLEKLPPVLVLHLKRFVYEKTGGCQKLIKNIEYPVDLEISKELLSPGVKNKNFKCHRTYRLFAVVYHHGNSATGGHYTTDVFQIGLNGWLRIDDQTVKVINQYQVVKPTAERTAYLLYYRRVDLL
Summary of the method: as §1

[9] = molecular target: T6, USP15 (UniProt Q9Y4E8)
T6 sequence (whole entry): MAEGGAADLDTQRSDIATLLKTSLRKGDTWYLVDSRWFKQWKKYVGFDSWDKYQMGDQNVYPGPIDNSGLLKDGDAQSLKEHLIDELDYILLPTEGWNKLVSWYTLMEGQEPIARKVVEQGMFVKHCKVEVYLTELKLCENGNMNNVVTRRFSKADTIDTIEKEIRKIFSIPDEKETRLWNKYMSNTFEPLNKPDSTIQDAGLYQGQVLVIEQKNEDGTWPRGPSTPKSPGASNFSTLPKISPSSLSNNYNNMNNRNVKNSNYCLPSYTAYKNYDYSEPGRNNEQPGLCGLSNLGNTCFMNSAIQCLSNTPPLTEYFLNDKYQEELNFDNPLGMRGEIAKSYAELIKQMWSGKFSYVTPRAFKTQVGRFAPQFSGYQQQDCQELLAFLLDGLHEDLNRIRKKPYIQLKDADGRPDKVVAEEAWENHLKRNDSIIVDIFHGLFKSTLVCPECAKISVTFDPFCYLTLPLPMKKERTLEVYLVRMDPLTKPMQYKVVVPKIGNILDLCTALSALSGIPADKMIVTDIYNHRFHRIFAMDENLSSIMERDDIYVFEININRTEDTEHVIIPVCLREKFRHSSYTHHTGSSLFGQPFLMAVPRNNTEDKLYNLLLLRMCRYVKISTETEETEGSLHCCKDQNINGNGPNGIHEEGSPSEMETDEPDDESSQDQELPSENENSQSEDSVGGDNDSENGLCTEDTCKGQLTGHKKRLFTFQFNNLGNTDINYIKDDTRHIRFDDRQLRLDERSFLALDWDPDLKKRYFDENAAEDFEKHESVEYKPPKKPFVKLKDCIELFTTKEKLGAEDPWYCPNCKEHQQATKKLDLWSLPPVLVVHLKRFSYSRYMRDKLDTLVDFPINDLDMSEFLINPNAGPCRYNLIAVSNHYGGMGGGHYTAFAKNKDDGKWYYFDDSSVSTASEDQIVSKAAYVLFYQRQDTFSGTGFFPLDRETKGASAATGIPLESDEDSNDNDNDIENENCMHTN
Summary of the method: as §1

[10] = molecular target: USP16 (UniProt Q9Y5T5)
USP16, sequence (Q9Y5T5 whole entry, looked up): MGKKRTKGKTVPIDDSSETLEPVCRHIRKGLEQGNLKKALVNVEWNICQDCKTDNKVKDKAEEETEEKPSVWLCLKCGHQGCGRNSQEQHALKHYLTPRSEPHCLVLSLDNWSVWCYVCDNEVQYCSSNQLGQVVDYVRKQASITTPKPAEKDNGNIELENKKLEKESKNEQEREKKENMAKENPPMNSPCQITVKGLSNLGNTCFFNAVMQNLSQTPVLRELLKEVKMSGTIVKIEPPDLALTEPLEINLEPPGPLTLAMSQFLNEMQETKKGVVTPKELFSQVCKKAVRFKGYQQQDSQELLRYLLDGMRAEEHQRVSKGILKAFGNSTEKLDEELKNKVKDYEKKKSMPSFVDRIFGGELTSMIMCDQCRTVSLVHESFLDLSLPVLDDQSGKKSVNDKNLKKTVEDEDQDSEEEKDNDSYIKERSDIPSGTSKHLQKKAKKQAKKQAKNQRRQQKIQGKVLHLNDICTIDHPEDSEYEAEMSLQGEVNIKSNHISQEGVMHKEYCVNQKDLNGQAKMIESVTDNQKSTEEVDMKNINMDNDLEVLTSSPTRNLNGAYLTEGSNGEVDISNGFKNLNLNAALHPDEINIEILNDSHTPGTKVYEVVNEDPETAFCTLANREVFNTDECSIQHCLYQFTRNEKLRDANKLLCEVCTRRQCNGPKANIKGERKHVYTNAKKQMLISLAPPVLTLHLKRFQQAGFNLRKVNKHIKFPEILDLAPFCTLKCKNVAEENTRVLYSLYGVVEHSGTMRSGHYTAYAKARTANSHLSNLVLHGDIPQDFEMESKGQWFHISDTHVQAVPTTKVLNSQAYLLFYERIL
Summary of the method: as §1

Measured: log2 ratio of Biotin-Ahx-Ub-VS probe labelling

Cl.O=C(CCl)NC1(c2ncccn2)CCC1
inactive: [1] 0.0771 | [2] -0.227 | [3] -0.0462 | [4] -0.289 | [6] 0.32 | [7] -0.0083 | [8] 0.0419 | [9] 0.0327 | [10] 0.0942
active: [5] -1.41
